Results reported in PubChem BioAssay (NCI).
Compounds without any hit were thinned out: in the full panel of roughly 79,000, 15% have a hit. Unmarked numbers belong to inactive results. Activity calls are given as the source filed them. Rule as the data show it: active = growth inhibition above about 70%; inactive = the rest.

test: NCI Yeast Anticancer Drug Screen. Data for the rad50 strain (AID 155);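 also: 0% = growth of vehicle-only cultures of the same strain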; settings: S. cerevisiae rad50 strain growth inhibition; at 11.0 µM; stronger effect = higher value
Outline: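 Growth of the mutant yeast was measured after compound exposure and referenced to vehicle-treated cultures.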

Row | Structure (SMILES) | growth inhibition
1 | CC(CN(C)C)C(=O)/C=C/c1ccc(Cl)c(Cl)c1 (configuration not stated) | 20%
2 | CCCCCCNCCCNc1c2cc(OC)ccc2nc2cccc([N+](=O)[O-])c12 | 66%
3 | NC(=S)N1N=C2c3ccccc3CC[C@H]2[C@@H]1c1ccc(Cl)cc1 | 29%
4 | C/C(=N/NC(=S)Nc1ccccc1C)c1ccccn1 | -9%
5 | O=C1/C(=C/c2ccc(Cl)c(Cl)c2)CNC/C1=C\c1ccc(Cl)c(Cl)c1 | 29%
6 | CC(C)OP(=O)(OC(C)C)C(=NCCO)NNc1ccc([N+](=O)[O-])cc1 | 24%
7 | N#CCC(=O)N/N=C(\c1ccccc1)C(c1ccccc1)C1(O)C(=O)Nc2c(Cl)ccc(Cl)c21 (configuration not stated) | 8%
8 | CC(C)(CN1CCCCC1)C(=O)CC(SCCS(=O)(=O)O)c1ccccc1 (configuration not stated) | 8%
9 | COC1=CCC23C(=O)C=CC(=O)C2(C1)C(=O)c1ccccc1C3=O (configuration not stated) | 12%
10 | CCCCN(CCCC)c1ccc(N=Nc2ccc(S(=O)(=O)O)cc2)cc1 | 38%
11 | c1ccc2nc3c(nc2c1)sc1ccccc13 | 92% (active)
12 | O=C1c2ccccc2-c2ccc(N=Cc3ccccc3)cc21 | 26%
13 | CNC(=S)N/N=C(/C)CCC/C(C)=N/NC(=S)NC | 87% (active)
14 | Nc1ccc(/C=C/c2ccc3cccnc3c2)cc1 | 23%
15 | COc1ccc2c3c1OC(C)C31CC(=O)CCC1CC2 (configuration not stated) | 3%
16 | CCOC(=O)Nc1ccc(C)c(NC(=O)OCC)c1 | 16%
17 | CCN(CC)CCNc1ccc2nc(C)n3c4ccc(OC)cc4c(=O)c1c23 | 63%
18 | C[N+](C)([O-])CCCNc1c2ccccc2nc2cccc([N+](=O)[O-])c12 | 91% (active)

Row | Structure (SMILES) | growth inhibition
19 | O=C(c1cc(=O)c2ccc(O)cc2o1)c1ccc(Cl)cc1Cl | 12%
20 | CCCNC(=O)OCc1c(COC(=O)NCCC)c(-c2ccc(Cl)c(Cl)c2)n2c1CCC2 | -27%
21 | O=C(Cc1ccccc1)NN1C(=O)C(Cl)C1c1cc(Br)cc(Br)c1O (configuration not stated) | 81% (active)
22 | CCOC(=O)C(Cc1c2ccccc2cc2ccccc12)(NC(C)=O)C(=O)OCC | -22%
23 | O=[N+]([O-])/C=C/c1cc2ccc3ccccc3c2[nH]1 | 78% (active)
24 | Fc1ccc(Nc2ccc3ccccc3c2)cc1 | 8%
25 | O=S1(=O)CCC2=CC(C(F)(F)F)=CC(C(F)(F)F)=CN21 | 79% (active)
26 | O=C(Cc1ccccc1)NNc1nc(NNC(=O)c2ccncc2)nc(Nc2ccc([N+](=O)[O-])cc2)n1 | 21%
27 | CCCCS/C(=C(/C#N)C(N)=O)c1cc2c([nH]1)CCCC2 | 24%
28 | O=C(O)c1ccccc1C(=O)OC1CCc2ccccc2C1 (configuration not stated) | 1%
29 | CCOC(=O)/C(=C\c1cccc(C)c1)C(C)=O | 58%
30 | NC(=S)N/N=C1\c2ccccc2CCC1CCC1(O)CCc2ccccc2C1=O (configuration not stated) | 49%
31 | Cc1cccc2c(Cl)c3cccc(C)c3nc12 | 21%
32 | CC(C)OC(=O)NNc1c(Cl)cc(Cl)cc1Cl | 18%
33 | Nc1ccc2c(c1)C(=O)c1c(F)cccc1-2 | 30%
34 | N#CSCC1COc2ccccc2O1 (configuration not stated) | 8%
35 | Cc1ccc(S(=O)(=O)NC(=O)C2C(=O)CC3(CCCCC3)CC2=O)cc1 | -23%
36 | CC1=NN(C(=O)c2ccccc2O)C(=O)/C1=C/c1ccco1 | 64%

same assay, conditions: S. cerevisiae rad50 strain growth inhibition; at 33.0 µM; stronger effect = higher value

Row | Structure (SMILES) | growth inhibition
37 | CC(CN(C)C)C(=O)/C=C/c1ccc(Cl)c(Cl)c1 (configuration not stated) | 66%
38 | CCCCCCNCCCNc1c2cc(OC)ccc2nc2cccc([N+](=O)[O-])c12 | 92% (active)
39 | NC(=S)N1N=C2c3ccccc3CC[C@H]2[C@@H]1c1ccc(Cl)cc1 | 36%
40 | C/C(=N/NC(=S)Nc1ccccc1C)c1ccccn1 | 7%
41 | O=C1/C(=C/c2ccc(Cl)c(Cl)c2)CNC/C1=C\c1ccc(Cl)c(Cl)c1 | 68%
42 | CC(C)OP(=O)(OC(C)C)C(=NCCO)NNc1ccc([N+](=O)[O-])cc1 | 59%
43 | N#CCC(=O)N/N=C(\c1ccccc1)C(c1ccccc1)C1(O)C(=O)Nc2c(Cl)ccc(Cl)c21 (configuration not stated) | 15%
44 | CC(C)(CN1CCCCC1)C(=O)CC(SCCS(=O)(=O)O)c1ccccc1 (configuration not stated) | 14%
45 | COC1=CCC23C(=O)C=CC(=O)C2(C1)C(=O)c1ccccc1C3=O (configuration not stated) | 52%
46 | CCCCN(CCCC)c1ccc(N=Nc2ccc(S(=O)(=O)O)cc2)cc1 | 92% (active)
47 | c1ccc2nc3c(nc2c1)sc1ccccc13 | 91% (active)
48 | O=C1c2ccccc2-c2ccc(N=Cc3ccccc3)cc21 | 66%
49 | CNC(=S)N/N=C(/C)CCC/C(C)=N/NC(=S)NC | 89% (active)
50 | Nc1ccc(/C=C/c2ccc3cccnc3c2)cc1 | 14%
51 | COc1ccc2c3c1OC(C)C31CC(=O)CCC1CC2 (configuration not stated) | 4%
52 | CCOC(=O)Nc1ccc(C)c(NC(=O)OCC)c1 | 19%
53 | CCN(CC)CCNc1ccc2nc(C)n3c4ccc(OC)cc4c(=O)c1c23 | 82% (active)
54 | C[N+](C)([O-])CCCNc1c2ccccc2nc2cccc([N+](=O)[O-])c12 | 94% (active)

Row | Structure (SMILES) | growth inhibition
55 | O=C(c1cc(=O)c2ccc(O)cc2o1)c1ccc(Cl)cc1Cl | 94% (active)
56 | CCCNC(=O)OCc1c(COC(=O)NCCC)c(-c2ccc(Cl)c(Cl)c2)n2c1CCC2 | 1%
57 | O=C(Cc1ccccc1)NN1C(=O)C(Cl)C1c1cc(Br)cc(Br)c1O (configuration not stated) | 91% (active)
58 | CCOC(=O)C(Cc1c2ccccc2cc2ccccc12)(NC(C)=O)C(=O)OCC | -4%
59 | O=[N+]([O-])/C=C/c1cc2ccc3ccccc3c2[nH]1 | 83% (active)
60 | Fc1ccc(Nc2ccc3ccccc3c2)cc1 | 4%
61 | O=S1(=O)CCC2=CC(C(F)(F)F)=CC(C(F)(F)F)=CN21 | 89% (active)
62 | O=C(Cc1ccccc1)NNc1nc(NNC(=O)c2ccncc2)nc(Nc2ccc([N+](=O)[O-])cc2)n1 | 25%
63 | CCCCS/C(=C(/C#N)C(N)=O)c1cc2c([nH]1)CCCC2 | 28%
64 | O=C(O)c1ccccc1C(=O)OC1CCc2ccccc2C1 (configuration not stated) | 14%
65 | CCOC(=O)/C(=C\c1cccc(C)c1)C(C)=O | 89% (active)
66 | NC(=S)N/N=C1\c2ccccc2CCC1CCC1(O)CCc2ccccc2C1=O (configuration not stated) | 84% (active)
67 | Cc1cccc2c(Cl)c3cccc(C)c3nc12 | 44%
68 | CC(C)OC(=O)NNc1c(Cl)cc(Cl)cc1Cl | 16%
69 | Nc1ccc2c(c1)C(=O)c1c(F)cccc1-2 | 87% (active)
70 | N#CSCC1COc2ccccc2O1 (configuration not stated) | 86% (active)
71 | Cc1ccc(S(=O)(=O)NC(=O)C2C(=O)CC3(CCCCC3)CC2=O)cc1 | 5%
72 | CC1=NN(C(=O)c2ccccc2O)C(=O)/C1=C/c1ccco1 | 89% (active)
